Consider 17 compounds from ChEMBL document CHEMBL1961873, “Compounds: GSK PKIS; Assays: Nanosyn kinase panel” (2012).

As usually defined, the inhibition is the drop in the measured response relative to a control, in per cent.

Experiment [1] concerns the target T1, Tyrosine-protein kinase ITK/TSK (Homo sapiens) (UniProt Q08881).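 Note: values are mean percent inhibition of ITK from the GSK PKIS screen.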
T1 sequence (whole entry): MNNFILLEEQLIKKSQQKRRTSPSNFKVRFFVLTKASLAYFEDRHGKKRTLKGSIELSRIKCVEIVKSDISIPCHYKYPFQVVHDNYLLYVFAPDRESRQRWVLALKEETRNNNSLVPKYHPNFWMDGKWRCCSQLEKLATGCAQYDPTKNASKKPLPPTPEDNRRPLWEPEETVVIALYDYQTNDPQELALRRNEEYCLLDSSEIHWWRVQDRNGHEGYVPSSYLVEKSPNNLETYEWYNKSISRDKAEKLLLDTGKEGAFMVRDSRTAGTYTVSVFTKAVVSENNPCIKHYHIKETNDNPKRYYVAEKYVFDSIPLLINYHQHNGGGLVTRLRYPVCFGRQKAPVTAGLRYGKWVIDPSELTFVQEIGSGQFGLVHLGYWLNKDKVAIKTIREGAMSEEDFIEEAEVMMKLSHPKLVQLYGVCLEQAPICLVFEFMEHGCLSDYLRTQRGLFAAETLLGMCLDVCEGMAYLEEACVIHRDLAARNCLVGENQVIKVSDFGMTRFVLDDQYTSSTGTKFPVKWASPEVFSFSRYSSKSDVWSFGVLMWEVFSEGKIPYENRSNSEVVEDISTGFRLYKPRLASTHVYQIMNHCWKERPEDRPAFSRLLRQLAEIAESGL
The note with it: at 1 µM.

Experiment [2] concerns the target Tyrosine-protein kinase JAK1 (Homo sapiens) (UniProt P23458). The note with it: at 0.1 µM.
For experiment [3] the target is unchanged. The note with it: at 1 µM.
The target in experiment [4] is Tyrosine-protein kinase JAK2 (Homo sapiens) (UniProt O60674). The following applies: at 0.1 µM.
Chain of Tyrosine-protein kinase JAK2 (Homo sapiens) (O60674 whole entry): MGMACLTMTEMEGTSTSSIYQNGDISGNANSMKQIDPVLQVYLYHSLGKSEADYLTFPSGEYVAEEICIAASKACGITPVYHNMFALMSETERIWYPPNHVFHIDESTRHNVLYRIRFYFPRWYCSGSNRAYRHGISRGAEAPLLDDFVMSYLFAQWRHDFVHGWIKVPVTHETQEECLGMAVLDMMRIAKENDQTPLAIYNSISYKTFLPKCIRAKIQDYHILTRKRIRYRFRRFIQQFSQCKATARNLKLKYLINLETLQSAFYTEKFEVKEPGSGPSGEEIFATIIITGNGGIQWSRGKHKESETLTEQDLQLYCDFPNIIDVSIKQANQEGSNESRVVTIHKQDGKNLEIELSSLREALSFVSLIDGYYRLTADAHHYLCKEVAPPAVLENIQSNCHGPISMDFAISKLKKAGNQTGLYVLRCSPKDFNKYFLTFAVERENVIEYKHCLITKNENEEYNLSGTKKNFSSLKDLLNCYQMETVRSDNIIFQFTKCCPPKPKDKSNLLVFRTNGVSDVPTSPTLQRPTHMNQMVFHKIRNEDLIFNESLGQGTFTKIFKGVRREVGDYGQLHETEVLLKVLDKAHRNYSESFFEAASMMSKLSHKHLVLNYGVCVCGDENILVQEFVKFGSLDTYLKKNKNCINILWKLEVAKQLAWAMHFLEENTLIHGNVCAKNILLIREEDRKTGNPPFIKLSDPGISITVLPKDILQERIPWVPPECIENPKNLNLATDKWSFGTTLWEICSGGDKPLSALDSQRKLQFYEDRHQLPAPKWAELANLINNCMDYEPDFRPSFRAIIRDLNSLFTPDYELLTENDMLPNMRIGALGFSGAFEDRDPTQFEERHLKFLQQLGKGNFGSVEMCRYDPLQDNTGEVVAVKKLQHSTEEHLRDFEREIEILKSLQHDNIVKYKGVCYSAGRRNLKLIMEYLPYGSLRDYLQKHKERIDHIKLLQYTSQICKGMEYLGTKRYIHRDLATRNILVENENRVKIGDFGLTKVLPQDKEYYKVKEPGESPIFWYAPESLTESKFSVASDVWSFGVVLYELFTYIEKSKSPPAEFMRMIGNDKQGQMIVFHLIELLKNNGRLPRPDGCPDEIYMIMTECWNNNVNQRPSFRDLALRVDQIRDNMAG
The target is the same in experiment [5]. The note with it: at 1 µM.
Experiment [6] deals with T2, Tyrosine-protein kinase JAK3 (Homo sapiens) (UniProt P52333).
T2 sequence (whole entry): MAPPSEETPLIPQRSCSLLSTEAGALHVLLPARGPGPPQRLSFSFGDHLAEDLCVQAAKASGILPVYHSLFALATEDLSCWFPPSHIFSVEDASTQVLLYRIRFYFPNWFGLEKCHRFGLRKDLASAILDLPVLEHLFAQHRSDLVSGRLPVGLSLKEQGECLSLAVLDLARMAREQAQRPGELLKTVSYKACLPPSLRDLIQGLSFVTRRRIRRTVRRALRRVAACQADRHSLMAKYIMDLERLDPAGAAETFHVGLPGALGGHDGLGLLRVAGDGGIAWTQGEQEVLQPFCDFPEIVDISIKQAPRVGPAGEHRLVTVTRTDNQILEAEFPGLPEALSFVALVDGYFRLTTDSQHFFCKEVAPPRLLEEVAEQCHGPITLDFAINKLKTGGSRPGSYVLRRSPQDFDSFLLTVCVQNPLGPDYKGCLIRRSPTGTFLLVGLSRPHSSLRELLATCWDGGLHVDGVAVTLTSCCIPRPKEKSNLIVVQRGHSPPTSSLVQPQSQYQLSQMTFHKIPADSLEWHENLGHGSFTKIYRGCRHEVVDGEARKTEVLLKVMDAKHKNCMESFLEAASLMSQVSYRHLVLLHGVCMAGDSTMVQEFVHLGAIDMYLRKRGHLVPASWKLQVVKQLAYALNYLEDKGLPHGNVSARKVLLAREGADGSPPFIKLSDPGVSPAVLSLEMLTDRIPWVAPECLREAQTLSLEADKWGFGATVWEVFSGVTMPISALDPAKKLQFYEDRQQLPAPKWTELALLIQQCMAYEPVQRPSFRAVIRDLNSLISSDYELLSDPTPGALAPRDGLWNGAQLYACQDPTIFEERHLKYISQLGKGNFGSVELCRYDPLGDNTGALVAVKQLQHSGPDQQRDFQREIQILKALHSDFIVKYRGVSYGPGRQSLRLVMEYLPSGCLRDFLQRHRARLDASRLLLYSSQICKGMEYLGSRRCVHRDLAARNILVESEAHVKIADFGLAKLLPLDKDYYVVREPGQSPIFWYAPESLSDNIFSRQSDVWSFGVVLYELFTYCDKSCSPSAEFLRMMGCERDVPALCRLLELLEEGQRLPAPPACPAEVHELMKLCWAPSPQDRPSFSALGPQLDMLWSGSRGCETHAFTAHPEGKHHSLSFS
The note with it: at 0.1 µM.

For experiment [7], the target named is T2, Tyrosine-protein kinase JAK3 (Homo sapiens). The following applies: at 1 µM.
Experiment [8] concerns the target Vascular endothelial growth factor receptor 2 (Homo sapiens) (UniProt P35968). The note with it: at 0.1 µM.
The target is the same in experiment [9]. The following applies: at 1 µM.
Experiment [10] addresses Mast/stem cell growth factor receptor Kit (Homo sapiens) (UniProt P10721). The note with it: at 0.1 µM.

Chain of Tyrosine-protein kinase JAK1 (Homo sapiens) (P23458 whole entry): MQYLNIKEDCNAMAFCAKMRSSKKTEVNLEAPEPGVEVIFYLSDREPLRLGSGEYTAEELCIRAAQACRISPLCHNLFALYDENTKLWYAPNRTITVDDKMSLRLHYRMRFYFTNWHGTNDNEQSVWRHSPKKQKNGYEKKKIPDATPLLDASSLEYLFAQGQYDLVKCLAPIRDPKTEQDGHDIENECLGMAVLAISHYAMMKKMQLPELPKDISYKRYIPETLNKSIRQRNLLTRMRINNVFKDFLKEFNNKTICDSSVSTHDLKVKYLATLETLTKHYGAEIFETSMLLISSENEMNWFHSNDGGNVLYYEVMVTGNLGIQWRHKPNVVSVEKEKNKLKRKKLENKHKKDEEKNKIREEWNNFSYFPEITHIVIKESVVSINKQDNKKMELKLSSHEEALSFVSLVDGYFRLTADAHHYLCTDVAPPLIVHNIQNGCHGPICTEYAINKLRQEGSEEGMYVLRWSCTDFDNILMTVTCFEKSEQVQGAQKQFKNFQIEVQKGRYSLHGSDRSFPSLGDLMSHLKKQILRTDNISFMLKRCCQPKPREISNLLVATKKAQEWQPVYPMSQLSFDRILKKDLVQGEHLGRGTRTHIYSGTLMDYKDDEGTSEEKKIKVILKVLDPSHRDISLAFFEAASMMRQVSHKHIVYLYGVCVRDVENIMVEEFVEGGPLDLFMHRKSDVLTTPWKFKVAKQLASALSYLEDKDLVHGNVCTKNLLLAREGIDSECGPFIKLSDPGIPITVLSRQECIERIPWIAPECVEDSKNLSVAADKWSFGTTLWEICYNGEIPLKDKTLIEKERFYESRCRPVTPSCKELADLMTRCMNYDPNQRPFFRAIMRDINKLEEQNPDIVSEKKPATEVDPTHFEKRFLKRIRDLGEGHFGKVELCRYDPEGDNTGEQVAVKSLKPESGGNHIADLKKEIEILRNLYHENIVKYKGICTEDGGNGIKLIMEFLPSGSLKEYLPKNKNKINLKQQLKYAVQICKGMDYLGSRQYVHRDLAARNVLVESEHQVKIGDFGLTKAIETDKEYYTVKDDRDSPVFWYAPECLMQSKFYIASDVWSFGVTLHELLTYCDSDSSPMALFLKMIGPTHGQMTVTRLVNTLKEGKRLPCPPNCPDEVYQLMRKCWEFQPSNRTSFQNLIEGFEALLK
Chain of Vascular endothelial growth factor receptor 2 (Homo sapiens) (P35968 whole entry): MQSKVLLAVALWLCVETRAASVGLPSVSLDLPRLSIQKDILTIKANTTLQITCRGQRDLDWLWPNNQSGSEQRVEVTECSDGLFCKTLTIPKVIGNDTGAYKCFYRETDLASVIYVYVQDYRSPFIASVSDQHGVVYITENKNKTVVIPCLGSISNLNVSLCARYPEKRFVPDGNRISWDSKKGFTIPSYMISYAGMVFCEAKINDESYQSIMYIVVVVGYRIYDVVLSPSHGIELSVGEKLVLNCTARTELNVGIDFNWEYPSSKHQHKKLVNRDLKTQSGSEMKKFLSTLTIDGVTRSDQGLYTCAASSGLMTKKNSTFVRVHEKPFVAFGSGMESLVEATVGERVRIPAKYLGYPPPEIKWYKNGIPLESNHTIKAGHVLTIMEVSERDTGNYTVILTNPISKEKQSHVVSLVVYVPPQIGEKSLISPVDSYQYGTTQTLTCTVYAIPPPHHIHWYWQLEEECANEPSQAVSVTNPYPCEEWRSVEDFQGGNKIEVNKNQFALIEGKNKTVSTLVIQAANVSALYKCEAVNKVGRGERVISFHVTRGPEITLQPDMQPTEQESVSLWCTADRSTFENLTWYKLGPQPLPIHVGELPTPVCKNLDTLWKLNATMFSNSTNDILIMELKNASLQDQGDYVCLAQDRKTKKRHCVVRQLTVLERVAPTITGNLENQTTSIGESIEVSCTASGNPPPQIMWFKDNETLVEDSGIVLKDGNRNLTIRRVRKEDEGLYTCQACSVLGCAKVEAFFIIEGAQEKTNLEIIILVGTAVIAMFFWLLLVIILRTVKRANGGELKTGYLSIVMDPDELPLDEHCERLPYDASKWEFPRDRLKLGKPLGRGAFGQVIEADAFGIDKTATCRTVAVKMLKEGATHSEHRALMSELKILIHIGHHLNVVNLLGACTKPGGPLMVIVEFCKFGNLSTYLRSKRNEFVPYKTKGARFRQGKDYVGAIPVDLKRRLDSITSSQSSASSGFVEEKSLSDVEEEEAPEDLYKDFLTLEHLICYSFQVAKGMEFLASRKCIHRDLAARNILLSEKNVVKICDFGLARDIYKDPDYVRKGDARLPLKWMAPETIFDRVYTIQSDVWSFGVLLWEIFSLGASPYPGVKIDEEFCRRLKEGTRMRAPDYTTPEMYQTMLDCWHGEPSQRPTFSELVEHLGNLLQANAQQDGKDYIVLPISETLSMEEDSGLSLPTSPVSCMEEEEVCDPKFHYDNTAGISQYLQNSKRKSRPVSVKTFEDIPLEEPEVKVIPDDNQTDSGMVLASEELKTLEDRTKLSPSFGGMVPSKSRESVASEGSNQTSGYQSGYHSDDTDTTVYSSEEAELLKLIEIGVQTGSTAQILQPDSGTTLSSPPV
Chain of Mast/stem cell growth factor receptor Kit (Homo sapiens) (P10721 whole entry): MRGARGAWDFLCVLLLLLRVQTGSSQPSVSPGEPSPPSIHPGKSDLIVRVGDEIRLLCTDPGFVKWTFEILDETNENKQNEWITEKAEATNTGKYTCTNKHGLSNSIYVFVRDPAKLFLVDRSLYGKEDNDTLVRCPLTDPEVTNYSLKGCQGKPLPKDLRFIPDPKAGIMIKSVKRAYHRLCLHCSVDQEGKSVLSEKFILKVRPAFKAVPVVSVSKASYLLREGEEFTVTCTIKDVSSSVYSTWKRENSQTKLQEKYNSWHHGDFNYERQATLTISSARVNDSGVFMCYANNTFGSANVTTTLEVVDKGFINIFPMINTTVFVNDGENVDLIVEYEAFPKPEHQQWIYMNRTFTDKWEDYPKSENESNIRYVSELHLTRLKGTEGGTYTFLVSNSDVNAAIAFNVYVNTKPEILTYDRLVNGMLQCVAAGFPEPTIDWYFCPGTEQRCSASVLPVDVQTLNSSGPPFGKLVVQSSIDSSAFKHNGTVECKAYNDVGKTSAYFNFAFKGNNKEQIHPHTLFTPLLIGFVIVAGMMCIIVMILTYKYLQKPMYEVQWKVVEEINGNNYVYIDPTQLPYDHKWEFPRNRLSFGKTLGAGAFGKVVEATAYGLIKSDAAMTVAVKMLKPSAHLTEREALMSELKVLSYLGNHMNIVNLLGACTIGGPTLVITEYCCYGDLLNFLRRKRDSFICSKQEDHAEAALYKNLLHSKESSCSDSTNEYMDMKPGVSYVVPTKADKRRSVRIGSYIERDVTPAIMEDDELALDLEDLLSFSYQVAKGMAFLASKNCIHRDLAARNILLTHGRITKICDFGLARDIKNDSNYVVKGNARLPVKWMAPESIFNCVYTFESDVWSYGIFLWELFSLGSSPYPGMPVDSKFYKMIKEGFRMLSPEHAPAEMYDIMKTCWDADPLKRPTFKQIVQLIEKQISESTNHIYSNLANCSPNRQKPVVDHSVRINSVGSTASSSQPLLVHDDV

For the compound `NS(=O)(=O)c1ccc(N/N=C2\C(=O)Nc3ccc(-c4cnco4)cc32)cc1`, the inhibition was -0.93% in [1]; 1.96% in [2]; 6.12% in experiment [3]; 0.38% in [4]; 5.7% in [5]; -4.76% in [6]. Further, the inhibition stood at 24.1% in [7], 6.94% in experiment [8], 39.1% in experiment [9] and 5.83% in experiment [10].

`O=C(Nc1n[nH]c2cc(-c3cc(F)ccc3F)ccc12)C1CC1`: the inhibition in experiment [1] is 7.94%; in experiment [2] it was 3.49%; in experiment [3], 8.44%; in experiment [4], 1.64%; in experiment [5] it was 1.73%; in experiment [6] it was -0.26%. The inhibition in experiment [7] was -0.99%; in [8] it was 6.28%; in experiment [9] it was 12%; in experiment [10] it was 4.01%.

Take `COc1ccc(C2=C(N3CCc4ccccc43)C(=O)NC2=O)cc1`: the inhibition in experiment [1] was 2.26%; in experiment [2] it was 3.92%; in experiment [3], 7.64%; in experiment [4], 2.9%; in [5] it was 3.26%; in experiment [6] it was -0.7%. For the same compound, the inhibition in [7] was determined as 1.63%; in experiment [8], 8.98%; in experiment [9], 14.5%; in experiment [10], 7.63%.

As for `NC(=O)c1cc(-c2ccc(F)cc2)cc(-c2ccncc2)c1N`, the inhibition in [1] is -0.8%; in experiment [2], 3.49%; in [3], 12.2%; in experiment [4], 1.44%; in [5] it was 1.06%; in experiment [6] it was -0.87%. In addition, the inhibition was -2.1% in experiment [7], 6% in experiment [8], 6.66% in experiment [9] and 11.9% in [10].

On to `FC(F)(F)c1cccc(Nc2nccc(-c3cnn4nc(-c5ccccc5)ccc34)n2)c1`, for which the inhibition in experiment [1] was 3.33%; in experiment [2] it was -0.86%; in experiment [3], 0.5%; in experiment [4] it was -0.15%; in [5], 0.22%; in [6], -1.84%. The inhibition was -0.12% in experiment [7], 0.05% in [8], 6.02% in experiment [9] and 5.78% in [10].

Take `NC(=O)c1cc(-c2ccncc2)cc(-c2ccccc2)c1N`: the inhibition is 1.74% in [1]; 6.03% in [2]; 4.31% in experiment [3]; 2.14% in experiment [4]; 1.86% in experiment [5]; -1.25% in [6]. In addition, the inhibition in experiment [7] was -1.1%; in experiment [8] it was 3.91%; in experiment [9] it was 10.7%; in [10], 23%.

As for `C#Cc1cccc(Nc2ncnc3ccc(OCCCCNCCS(C)(=O)=O)cc23)c1`, the inhibition in experiment [1] is -2.14%; in experiment [2], 0.29%; in experiment [3] it was 13.4%; in experiment [4] it was 1%; in experiment [5], 0.71%; in experiment [6], -4.71%. In addition, the inhibition in experiment [7] is -3.57%; in experiment [8], 14.2%; in experiment [9], 19.6%; in [10] it was 4.93%.

Consider `CN(C)CCCNc1nccc(-c2c(-c3ccc(F)cc3)nn3cc(C(F)(F)F)ccc23)n1`, for which the inhibition in experiment [1] was -1.31%; in experiment [2], 0.29%; in [3], -0.9%; in experiment [4], 0.65%; in experiment [5], 3.68%; in experiment [6], -2.83%. For the same compound, the inhibition is -1.89% in experiment [7], 6.32% in [8], 11.3% in experiment [9] and 3.48% in experiment [10].

On to `COc1cc2ncn(-c3cc(OCc4cccs4)c(C(N)=O)s3)c2cc1OC`, for which the inhibition was 2.34% in experiment [1]; 9.11% in experiment [2]; 19.9% in [3]; 1.45% in [4]; 1.19% in experiment [5]; -2.77% in experiment [6]. Moreover, the inhibition in experiment [7] is -0.29%; in [8], 14.1%; in [9] it was 50.5%; in experiment [10], 1.96%.

As to `COc1ccc2cc(-c3c(-c4ccncc4)nc(-c4ccc(S(C)(=O)=O)cc4C)n3C)ccc2c1`, the inhibition is 1.36% in experiment [1]; 5.05% in [2]; 11.1% in experiment [3]; 1.62% in experiment [4]; 1.45% in experiment [5]; -0.96% in experiment [6]. For the same compound, the inhibition in experiment [7] was -0.93%; in [8], 10.7%; in experiment [9], 47.8%; in [10], 5.09%.

As for `Fc1ccc(-c2ncn(C3CCNCC3)c2-c2ccnc(Oc3ccc(F)c(F)c3)n2)cc1`, the inhibition in experiment [1] is -2.62%; in experiment [2], 3.04%; in experiment [3], 7.49%; in experiment [4], 1.1%; in experiment [5] it was 0.69%; in experiment [6] it was -5.49%. Further, the inhibition in experiment [7] is -1.81%; in experiment [8], 6.78%; in experiment [9] it was 11.5%; in experiment [10], 1.92%.

Turning to `COc1ccc2cc(-c3c(-c4ccncc4)nc(-c4ccc([S+](C)[O-])cc4C)n3C)ccc2c1` (stereo not given), the inhibition in [1] is 0.95%; in experiment [2], -3.09%; in [3] it was 4.21%; in [4], 0.25%; in experiment [5], -0.49%; in experiment [6], 0.51%. In addition, the inhibition was 0.61% in experiment [7], 8.24% in experiment [8], 49% in [9] and -0.44% in [10].

Turning to `COc1cc2ncn(-c3cc(OCCc4ccccc4)c(C(N)=O)s3)c2cc1OC`, the inhibition in [1] was 2.27%; in experiment [2] it was 1.72%; in experiment [3], -5.52%; in [4], 0.93%; in experiment [5], 0.41%; in experiment [6] it was -0.27%. In addition, the inhibition in experiment [7] was -0.4%; in [8] it was 3.48%; in experiment [9], 17%; in [10] it was 0.95%.

With `C/C(Nc1ccc(S(N)(=O)=O)cc1)=C1/C(=O)Nc2ccccc21`, the inhibition is 4.72% in experiment [1]; -6.57% in experiment [2]; -1.09% in experiment [3]; -0.57% in experiment [4]; 0.27% in experiment [5]; -0.45% in [6]. Further, the inhibition in [7] turned out to be 6.44%; in [8], 9.11%; in experiment [9], 44.5%; in [10] it was 38.4%.

Turning to `NS(=O)(=O)c1ccc(Nc2cc(-c3ccc(O)c(F)c3)n[nH]2)cc1`, the inhibition in experiment [1] was 12.4%; in experiment [2] it was -7.43%; in [3], 6.94%; in experiment [4], -0.13%; in [5], -0.37%; in experiment [6] it was 0.11%. For the same compound, the inhibition came to 8.25% in experiment [7], 4.49% in [8], 35.3% in experiment [9] and 20.9% in experiment [10].

For the compound `COc1ccc(-c2ccc3c(NC(=O)C4CC4)n[nH]c3n2)cc1`, the inhibition in experiment [1] was 2.25%; in experiment [2] it was 2.09%; in [3] it was 10.9%; in experiment [4], -0.18%; in experiment [5], -0.27%; in [6], -1%. In addition, the inhibition in experiment [7] amounted to 0.12%; in [8] it was 0.66%; in [9] it was 3.4%; in [10] it was 0.69%.

As to `Cc1ccc(C(=O)NC(C)C)cc1-c1ccc(C(=O)NCC2CC2)cc1`, the inhibition in experiment [1] is -0.47%; in experiment [2], -3.33%; in [3], -1.59%; in experiment [4], -1.52%; in experiment [5], -1.28%; in experiment [6], 0.73%. In addition, the inhibition in experiment [7] was 1.51%; in [8] it was -1.43%; in experiment [9], 0.78%; in [10] it was -2.99%.
